Here are results for 30 targets from the supplement of paper PMC12819154, “High-throughput peptide-centric local stability assay extends protein–ligand identification to membrane proteins, tissues and bacteria” (Nature Structural & Molecular Biology, 2025).
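Further: lysate desalted by size exclusion to strip endogenous ATP, peptide intensities built from DIA-NN precursor signals, and peptides missing any value discarded before comparison.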

Chain of UniProt P69829 (P69829 whole entry): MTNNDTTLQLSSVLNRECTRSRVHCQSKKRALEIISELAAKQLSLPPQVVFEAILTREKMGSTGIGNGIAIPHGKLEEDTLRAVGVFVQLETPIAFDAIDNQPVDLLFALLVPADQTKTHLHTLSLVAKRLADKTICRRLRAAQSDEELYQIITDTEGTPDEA
Chain of UniProt P52073 (P52073 whole entry): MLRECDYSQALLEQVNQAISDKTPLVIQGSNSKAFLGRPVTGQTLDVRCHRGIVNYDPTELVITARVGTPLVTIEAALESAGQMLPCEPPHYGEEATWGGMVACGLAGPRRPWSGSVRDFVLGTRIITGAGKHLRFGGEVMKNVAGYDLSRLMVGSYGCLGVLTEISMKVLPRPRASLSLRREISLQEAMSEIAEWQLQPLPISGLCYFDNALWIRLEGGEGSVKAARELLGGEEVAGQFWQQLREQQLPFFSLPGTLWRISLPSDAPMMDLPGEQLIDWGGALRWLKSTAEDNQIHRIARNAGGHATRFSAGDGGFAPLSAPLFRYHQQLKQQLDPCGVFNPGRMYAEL
Chain of UniProt P45955 (P45955 whole entry): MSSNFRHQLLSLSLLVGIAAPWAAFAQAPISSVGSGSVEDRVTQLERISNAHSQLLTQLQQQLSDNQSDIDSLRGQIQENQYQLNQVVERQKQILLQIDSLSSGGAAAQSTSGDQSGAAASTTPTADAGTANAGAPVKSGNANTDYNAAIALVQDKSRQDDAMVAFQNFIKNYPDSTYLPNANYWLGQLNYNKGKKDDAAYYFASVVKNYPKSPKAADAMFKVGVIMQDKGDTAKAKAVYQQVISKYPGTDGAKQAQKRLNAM
Chain of UniProt P06612 (P06612 whole entry): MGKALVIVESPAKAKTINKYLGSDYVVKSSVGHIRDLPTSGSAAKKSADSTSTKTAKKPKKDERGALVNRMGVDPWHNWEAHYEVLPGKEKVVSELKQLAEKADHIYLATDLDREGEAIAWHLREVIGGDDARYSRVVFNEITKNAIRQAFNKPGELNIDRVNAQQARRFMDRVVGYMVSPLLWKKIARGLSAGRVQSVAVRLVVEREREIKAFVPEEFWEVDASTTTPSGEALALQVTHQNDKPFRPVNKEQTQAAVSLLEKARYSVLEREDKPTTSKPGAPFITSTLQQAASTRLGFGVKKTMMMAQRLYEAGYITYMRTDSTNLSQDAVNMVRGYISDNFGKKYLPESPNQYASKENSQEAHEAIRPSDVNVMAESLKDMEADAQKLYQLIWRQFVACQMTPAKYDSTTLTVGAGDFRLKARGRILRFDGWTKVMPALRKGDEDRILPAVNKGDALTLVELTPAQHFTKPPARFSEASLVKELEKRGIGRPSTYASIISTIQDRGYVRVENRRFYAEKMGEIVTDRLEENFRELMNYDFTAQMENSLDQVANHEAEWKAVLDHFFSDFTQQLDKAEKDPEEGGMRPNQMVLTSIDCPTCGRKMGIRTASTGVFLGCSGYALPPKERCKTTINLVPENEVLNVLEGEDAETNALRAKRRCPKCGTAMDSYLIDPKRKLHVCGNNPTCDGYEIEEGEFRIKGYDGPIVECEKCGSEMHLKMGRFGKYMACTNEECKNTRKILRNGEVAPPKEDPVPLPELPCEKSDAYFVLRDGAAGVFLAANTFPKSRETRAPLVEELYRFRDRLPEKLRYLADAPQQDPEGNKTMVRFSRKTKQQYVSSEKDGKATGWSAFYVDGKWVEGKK
Chain of UniProt P61887 (P61887 whole entry): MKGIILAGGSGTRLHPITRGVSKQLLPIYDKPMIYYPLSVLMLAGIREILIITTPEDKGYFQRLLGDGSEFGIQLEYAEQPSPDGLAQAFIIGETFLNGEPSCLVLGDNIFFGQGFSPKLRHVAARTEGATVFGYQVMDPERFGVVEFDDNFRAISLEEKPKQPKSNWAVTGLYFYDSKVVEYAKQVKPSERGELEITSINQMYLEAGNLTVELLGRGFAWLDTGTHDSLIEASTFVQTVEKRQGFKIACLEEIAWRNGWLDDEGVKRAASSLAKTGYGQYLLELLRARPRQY
Chain of UniProt P10443 (P10443 whole entry): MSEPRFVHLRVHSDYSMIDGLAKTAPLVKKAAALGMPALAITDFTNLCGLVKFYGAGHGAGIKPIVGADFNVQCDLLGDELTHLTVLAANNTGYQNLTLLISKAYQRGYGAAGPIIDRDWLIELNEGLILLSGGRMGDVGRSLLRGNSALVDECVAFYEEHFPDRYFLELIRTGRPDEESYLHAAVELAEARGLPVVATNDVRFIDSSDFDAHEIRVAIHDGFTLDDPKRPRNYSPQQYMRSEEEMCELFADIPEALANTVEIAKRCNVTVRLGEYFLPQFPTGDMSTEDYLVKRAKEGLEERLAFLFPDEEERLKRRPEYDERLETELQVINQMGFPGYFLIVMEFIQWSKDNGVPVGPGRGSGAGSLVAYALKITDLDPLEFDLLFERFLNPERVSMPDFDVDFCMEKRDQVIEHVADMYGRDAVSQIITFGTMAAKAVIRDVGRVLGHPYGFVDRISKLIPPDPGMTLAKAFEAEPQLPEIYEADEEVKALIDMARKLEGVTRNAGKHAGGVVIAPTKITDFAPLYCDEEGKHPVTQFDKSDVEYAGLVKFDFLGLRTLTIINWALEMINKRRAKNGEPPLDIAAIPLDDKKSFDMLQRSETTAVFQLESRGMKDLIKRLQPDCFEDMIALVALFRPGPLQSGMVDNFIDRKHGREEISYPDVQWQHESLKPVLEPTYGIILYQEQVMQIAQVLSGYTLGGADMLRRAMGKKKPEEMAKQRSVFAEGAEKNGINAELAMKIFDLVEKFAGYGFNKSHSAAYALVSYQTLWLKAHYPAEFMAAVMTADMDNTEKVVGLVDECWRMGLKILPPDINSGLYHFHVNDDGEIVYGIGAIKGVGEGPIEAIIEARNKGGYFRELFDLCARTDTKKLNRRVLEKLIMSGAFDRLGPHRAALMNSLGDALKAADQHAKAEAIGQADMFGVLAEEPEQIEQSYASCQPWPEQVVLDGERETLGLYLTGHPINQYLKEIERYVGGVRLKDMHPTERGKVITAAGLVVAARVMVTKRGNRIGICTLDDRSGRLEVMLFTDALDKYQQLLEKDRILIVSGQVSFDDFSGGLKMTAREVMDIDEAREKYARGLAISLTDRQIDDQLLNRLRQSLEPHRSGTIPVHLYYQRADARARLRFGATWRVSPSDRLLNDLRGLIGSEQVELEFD
Chain of UniProt P37188 (P37188 whole entry): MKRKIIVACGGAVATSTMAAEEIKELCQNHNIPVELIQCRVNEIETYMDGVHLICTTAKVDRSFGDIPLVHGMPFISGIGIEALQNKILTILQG
Chain of UniProt P09323 (P09323 whole entry): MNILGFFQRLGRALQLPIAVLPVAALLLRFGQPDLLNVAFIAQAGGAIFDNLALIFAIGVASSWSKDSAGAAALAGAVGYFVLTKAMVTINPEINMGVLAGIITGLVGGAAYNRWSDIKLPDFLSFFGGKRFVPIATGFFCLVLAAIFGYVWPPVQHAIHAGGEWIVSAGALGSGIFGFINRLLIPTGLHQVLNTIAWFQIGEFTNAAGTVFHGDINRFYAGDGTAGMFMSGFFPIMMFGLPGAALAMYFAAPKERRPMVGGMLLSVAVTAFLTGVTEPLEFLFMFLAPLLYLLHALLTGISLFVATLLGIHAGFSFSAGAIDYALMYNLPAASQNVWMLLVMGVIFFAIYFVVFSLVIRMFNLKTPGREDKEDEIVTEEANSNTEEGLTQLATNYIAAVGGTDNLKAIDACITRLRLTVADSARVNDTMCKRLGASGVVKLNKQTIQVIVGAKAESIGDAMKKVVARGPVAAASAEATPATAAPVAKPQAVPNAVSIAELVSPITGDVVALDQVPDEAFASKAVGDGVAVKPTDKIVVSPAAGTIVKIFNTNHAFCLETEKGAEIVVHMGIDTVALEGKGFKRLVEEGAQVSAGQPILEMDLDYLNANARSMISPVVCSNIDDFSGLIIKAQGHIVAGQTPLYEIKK
Chain of UniProt P31142 (P31142 whole entry): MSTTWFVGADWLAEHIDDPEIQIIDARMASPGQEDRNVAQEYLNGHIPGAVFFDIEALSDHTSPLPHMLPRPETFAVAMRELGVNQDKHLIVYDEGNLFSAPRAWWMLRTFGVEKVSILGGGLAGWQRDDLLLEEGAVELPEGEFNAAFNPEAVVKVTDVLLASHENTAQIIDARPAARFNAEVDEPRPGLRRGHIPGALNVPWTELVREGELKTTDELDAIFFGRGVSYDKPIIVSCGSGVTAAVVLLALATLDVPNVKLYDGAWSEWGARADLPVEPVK
Chain of UniProt P23847 (P23847 whole entry): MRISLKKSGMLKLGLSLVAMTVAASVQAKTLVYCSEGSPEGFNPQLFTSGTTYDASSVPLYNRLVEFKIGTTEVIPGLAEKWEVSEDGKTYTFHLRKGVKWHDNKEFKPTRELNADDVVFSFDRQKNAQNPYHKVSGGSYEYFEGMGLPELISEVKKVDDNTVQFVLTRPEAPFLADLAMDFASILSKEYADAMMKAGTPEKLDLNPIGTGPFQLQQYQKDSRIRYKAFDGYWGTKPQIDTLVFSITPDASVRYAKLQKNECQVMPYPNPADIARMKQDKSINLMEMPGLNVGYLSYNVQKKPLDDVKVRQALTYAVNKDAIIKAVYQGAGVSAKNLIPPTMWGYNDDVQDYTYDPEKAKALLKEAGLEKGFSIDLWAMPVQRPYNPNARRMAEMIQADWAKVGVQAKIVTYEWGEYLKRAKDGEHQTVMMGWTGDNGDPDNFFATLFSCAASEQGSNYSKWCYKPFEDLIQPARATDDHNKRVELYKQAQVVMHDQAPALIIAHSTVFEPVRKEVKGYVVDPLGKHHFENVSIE
Chain of UniProt P02925 (P02925 whole entry): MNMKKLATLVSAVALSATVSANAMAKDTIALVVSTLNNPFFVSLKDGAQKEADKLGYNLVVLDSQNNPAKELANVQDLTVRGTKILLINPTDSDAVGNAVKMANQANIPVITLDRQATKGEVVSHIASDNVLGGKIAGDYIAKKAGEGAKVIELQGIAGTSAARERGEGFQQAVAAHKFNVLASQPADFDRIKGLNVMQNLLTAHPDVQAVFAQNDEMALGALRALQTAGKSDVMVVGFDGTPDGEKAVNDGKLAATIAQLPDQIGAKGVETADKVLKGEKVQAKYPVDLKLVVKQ

Compound in this test: Nc1ncnc2c1ncn2[C@@H]1O[C@H](COP(=O)(O)OP(=O)(O)OP(=O)(O)O)[C@@H](O)[C@H]1O [adenosine 5'-triphosphate]
Put plainly: log2 fold change of tryptic peptide abundance, ligand vs vehicle (limited proteolysis) (log2 ratio); higher = more trypsin-susceptible (destabilized). The conditions noted are these: ligand concentration: 5 mM; sample: E. coli desalted lysate; replicate design: treated before aliquoting. As to the method:
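HT-PELSA: desalted E. coli K-12 BW25113 lysate (with 12 mM MgCl2) incubated with 5 mM ATP (pH 7) or water for 30 min at 25 C, then a 4 min trypsin pulse at 22 C. Peptides were quantified by DIA-MS (4 replicates). Value is the peptide log2 fold change (treated/control); negative = stabilized. Scale: negative = ligand-stabilized region.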
Consider “UniProt P02925 (peptide sequence: IAGDYIAKK, peptide start residue: 136)”, for which the log2 fold change was 1.27.

Take “UniProt P30015 (peptide sequence: TGDTPAQER, peptide start residue: 132)”: the log2 fold change is -2.26.

For the target “UniProt P77804 (peptide sequence: LEGYQEDQAKK, peptide start residue: 423)”, the log2 fold change came out at 0.387.

As to “UniProt P09323 (peptide sequence: AIDACITR, peptide start residue: 408)”, the log2 fold change was determined as 0.593.

Consider “UniProt P37188 (peptide sequence: VNEIETYMDGVHLICTTAKVDR, peptide start residue: 41)”, for which the log2 fold change is 0.402.

Regarding “UniProt P24232 (peptide sequence: MFTHNPELKEIFNMSNQR, peptide start residue: 32)”, the log2 fold change was -1.5.

Turning to “UniProt P03007 (peptide sequence: VTDSLAVAR, peptide start residue: 127)”, the log2 fold change is 0.313.

For “UniProt P08200 (peptide sequence: AAIEYAIANDRDSVTLVHK, peptide start residue: 212)”, the log2 fold change was -0.698.

For “UniProt P10443 (peptide sequence: GLPVVATNDVR, peptide start residue: 193)”, the log2 fold change was 0.539.

Take “UniProt P0CB39 (peptide sequence: QYYMNQQR, peptide start residue: 350)”: the log2 fold change is -0.737.

Consider “UniProt P06612 (peptide sequence: ADHIYLATDLDREGEAIAWHLR, peptide start residue: 103)”, for which the log2 fold change is -1.02.

As for “UniProt Q47146 (peptide sequence: GITLPSNSTGGVK, peptide start residue: 375)”, the log2 fold change is -0.706.

“UniProt Q46915 (peptide sequence: AMNSEAVVR, peptide start residue: 181)”: the log2 fold change is -0.607.

For “UniProt P76193 (peptide sequence: TGTPVKVINEPVKYSVEPNGMR, peptide start residue: 226)”, the log2 fold change is -0.912.

Take “UniProt P23847 (peptide sequence: MAEMIQADWAK, peptide start residue: 392)”: the log2 fold change is -0.859.

As for “UniProt P45955 (peptide sequence: AVYQQVISKYPGTDGAK, peptide start residue: 238)”, the log2 fold change was 0.687.

Regarding “UniProt P76273 (peptide sequence: CGISNVALTHFDGR, peptide start residue: 165)”, the log2 fold change was determined as 0.512.

On to “UniProt P36672 (peptide sequence: LRFVLNQPANARPK, peptide start residue: 33)”, for which the log2 fold change stood at 0.581.

As for “UniProt P61887 (peptide sequence: FGVVEFDDNFR, peptide start residue: 143)”, the log2 fold change is -0.44.

For “UniProt P13009 (peptide sequence: DQVEDYAR, peptide start residue: 1198)”, the log2 fold change was -1.27.

With “UniProt P07023 (peptide sequence: KVEHWFGDYAQR, peptide start residue: 345)”, the log2 fold change is 0.528.

As for “UniProt P69829 (peptide sequence: EKMGSTGIGNGIAIPHGKLEEDTLR, peptide start residue: 58)”, the log2 fold change was determined as 0.37.

For “UniProt P0ADZ7 (peptide sequence: DFVAAVLPK, peptide start residue: 96)”, the log2 fold change was -0.282.

Take “UniProt P37747 (peptide sequence: DKDSLASK, peptide start residue: 216)”: the log2 fold change is -0.827.

On to “UniProt P30178 (peptide sequence: QMGSEEQEAK, peptide start residue: 22)”, for which the log2 fold change is -1.15.

In the case of “UniProt P31142 (peptide sequence: GHIPGALNVPWTELVR, peptide start residue: 194)”, the log2 fold change is -0.763.

Take “UniProt P02359 (peptide sequence: FVNILMVDGK, peptide start residue: 26)”: the log2 fold change is 0.921.

Consider “UniProt P52073 (peptide sequence: LEGGEGSVK, peptide start residue: 217)”, for which the log2 fold change was -0.566.

Regarding “UniProt P07118 (peptide sequence: TGNMMQPQLADKIR, peptide start residue: 582)”, the log2 fold change came to 2.07.

Take “UniProt P76010 (peptide sequence: FLNVSPTVER, peptide start residue: 213)”: the log2 fold change was -1.34.
